In all, about 7,900 compounds went through this assay and about 400 (5.1%) showed an effect of 50% or more. This is one part of a sample in which strong results are shown more often than they occur.

For this test, the target named is Parkinson's disease protein 7 (PARK7/DJ1) (human, UniProt Q99497). The experiment in a line: primary screen, percent inhibition; read as competition with a fluorescent probe by fluorescence polarization; higher = more effect of the substance. The conditions noted are these: 100 µM. Put shortly: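 Covalent fragments at 100 μM final were incubated 2 h with 0.2 μM PARK7, then 20 nM probe JYQ-107 added for a further 2 h. Fluorescence polarization read at 480/520 nm; relative FP loss versus reference controls gave remaining enzyme activity.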
Sequence of Parkinson's disease protein 7 (PARK7/DJ1) (Q99497 whole entry, looked up, the tested form may be a part): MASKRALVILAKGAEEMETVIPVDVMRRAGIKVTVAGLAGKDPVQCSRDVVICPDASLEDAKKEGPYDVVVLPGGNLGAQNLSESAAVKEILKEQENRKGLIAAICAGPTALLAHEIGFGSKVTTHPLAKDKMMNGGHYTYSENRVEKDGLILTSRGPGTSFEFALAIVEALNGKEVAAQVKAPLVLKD
`COc1cc(S(=O)(=O)n2cccn2)c(C)cc1C`: the Inhibition % turned out to be 5.05%.
Take `C=CC(=O)N1CCN(c2cccc(OC(F)F)c2)CC1`: the Inhibition % amounted to 6.79%.
`Cc1n[nH]c(S)nc1=O`: the Inhibition % was determined as 2.15%.
For the compound `CN(C(=O)CC1OCCCO1)C1CCCCC1`, the Inhibition % was 3.82%.
Regarding `Sc1ccc2ccccc2n1`, the Inhibition % stood at 14.2%.
As to `CCn1c(C)cc(C(=O)Cn2cnc(C#N)n2)c1C`, the Inhibition % is on record as 0.239%.
To `N#Cc1ccc(NS(=O)(=O)C=Cc2ccccc2)cc1` belongs 10.5%; to `CC1CC(n2cnc3c2c(=O)n(C)c(=O)n3C)C(=O)O1` (stereo not shown), 8.16%.
For `O=C(CCl)N(C1CCCCC1)C1CCCCC1`, the Inhibition % is given as 4.3%.
To `O=C(NCCc1ccc(F)cc1)n1ccnc1` belongs 12.7%; to `O=C(CCl)Nc1nncs1`, 4.4%; to `C=C(C)c1nc(C#N)c(NCc2ccccc2)o1`, 9.08%.
Take `C=CC(=O)N(Cc1ccccc1)c1cnn(C)c1`: the Inhibition % was 29.9%.
As for `C=CC(=O)N1CCC(c2ncno2)CC1`, the Inhibition % amounted to 9.72%.
With `CN(CC(=O)Nc1cccc(Cl)c1)C(=O)CCl`, the Inhibition % is reported as 93.8%.
Take `C=CC(=O)NC1COc2cc(Cl)ccc2C1` (stereo not shown): the Inhibition % stood at 6.51%.
In the case of `Cc1cccc2c(=O)[nH]c(C(Cl)=Cc3ccnn3C)nc12`, the Inhibition % is recorded as 6.42%.
For `N#CN(Cc1ccno1)c1ccc(F)cc1`, the Inhibition % is 15.5%.
`Cc1ccc(C=CS(=O)(=O)Nc2cc(C)nn2C)cc1`: the Inhibition % amounted to 20%.
With `Cc1ccc(C=CS(=O)(=O)NCCC(=O)O)cc1`, the Inhibition % came to 5.97%.
In the case of `Cl.O=S(=O)(F)CCC1CCCCN1` (stereo not shown), the Inhibition % amounted to 1.97%.
Regarding `O=C1CC(c2ccccc2)N1` (stereo not shown), the Inhibition % is reported as 7.05%.
To `OB(O)C1=CCN(Cc2ccnn2-c2ccncc2)CC1` belongs 61.3%.
As to `C=C(C(=O)O)c1ccccc1F`, the Inhibition % came out at 3.02%.
For the compound `CCn1nc2c(cc1=O)CN(C1CC(C)OC1=O)CC2` (stereo not shown), the Inhibition % came out at 61.4%.
On to `O=C(CCl)Nc1ccc(Br)cc1C(=O)O`, for which the Inhibition % was 46.1%.
To `C=CC(=O)NC[C@H]1CC[C@H](c2ccccc2)O1` belongs 2.73%; to `CCc1nccn1S(=O)(=O)c1cc(Cl)c(C)cc1OC`, 4.53%.
Turning to `CS(=O)(=O)N1CCc2cc(C(=O)CCl)ccc21`, the Inhibition % stood at 36.2%.
As for `Cc1nc2c(C(=O)Nc3cccc(S(=O)(=O)F)c3)cccc2o1`, the Inhibition % was found to be 43.6%.
Consider `C=CC(=O)N1CCC[C@H]1C(=O)NC`, for which the Inhibition % turned out to be 4.18%.
In the case of `CS(=O)(=O)C(C#N)=Cc1cnn(-c2ccccc2)c1`, the Inhibition % came to 10.2%.
With `C=CC(=O)NCc1noc2c1CCCC2`, the Inhibition % was 4.47%.
With `Cc1cc(C(=O)Cn2cnc(C#N)n2)c(C)n1C1CC1`, the Inhibition % is 17.1%.
As for `Cc1ccc2[nH]c3c(c2c1)CN(C(=O)n1ccnc1)CC3`, the Inhibition % came out at 67.1%.
Consider `C=CC(=O)N1CCOC[C@@H]1CC(C)C`, for which the Inhibition % is 6.89%.
To `O=C(Nc1cccc(S(=O)(=O)F)c1)c1ccoc1C(F)(F)F` belongs 96.8%; to `CS(=O)(=O)Nc1ccc(B(O)O)cc1`, 9.91%; to `OB(O)c1ccc(-c2ccccc2)cc1F`, 24.2%.
`C=CC(=O)NCc1ccc2c(c1)CCO2`: the Inhibition % came to 9.41%.
`CC(C)c1ccc(NC(=O)Cn2cnc(C#N)n2)cc1`: the Inhibition % is 22.6%.
Regarding `O=C(CCl)c1ccccc1`, the Inhibition % was determined as 56.6%.
For the compound `O=C(CCl)NCc1cccc(Oc2ccccc2)c1`, the Inhibition % is given as 22.5%.
Take `O=C(C1CCOCC1)N1CCCCC1CCS(=O)(=O)F` (stereo not shown): the Inhibition % came to 82.4%.
Regarding `O=C(C1CCOCC1)N1CCC(S(=O)(=O)F)CC1`, the Inhibition % was 30.7%.
As for `Cc1cc(F)c(C(=O)CCl)cc1F`, the Inhibition % is recorded as 5.49%.
Consider `CC(=O)c1ccc(S(=O)(=O)F)cc1`, for which the Inhibition % is 34.9%.
As to `O=C1OC[C@@H]2CN(Cc3ccccc3)C[C@H]12` (racemic), the Inhibition % is reported as 6.21%.
Regarding `CN(CCc1ccccc1)c1nccnc1C#N`, the Inhibition % amounted to 3.72%.
As for `CC(C)(C)C(=O)NCc1ccc(C(=O)CCl)s1`, the Inhibition % is given as 76.2%.
To `Cc1ccc(CN(C)C(=O)Cn2cnc(C#N)n2)c(C)c1` belongs 3.86%; to `CN(C)c1nccc(CNCc2ccc(B(O)O)cc2)n1`, -0.514%.
Take `O=C(CCl)NCc1cccc(NC(=O)C2CC2)c1`: the Inhibition % was found to be 11.4%.
With `COc1ccc(NC(=O)CCl)cc1`, the Inhibition % is recorded as 55.2%.
As for `C=CC(=O)N1CCC(CNC(C)=O)CC1`, the Inhibition % stood at 25%.
Take `CN(C)C(=O)c1csc(C(=O)CCl)c1`: the Inhibition % was determined as 67.8%.
Turning to `CCCn1c(C)cc(C(=O)Cn2cnc(C#N)n2)c1C`, the Inhibition % is given as 6.57%.
`O=[N+]([O-])c1ccccc1S(=O)(=O)F`: the Inhibition % is on record as 99.1%.
To `Cn1nncc1B1OC(C)(C)C(C)(C)O1` belongs 6.79%; to `N#CC1(CC2CO2)CCC1` (stereo not shown), 3.78%.
Consider `N#Cc1ncccc1S(N)(=O)=O`, for which the Inhibition % was determined as 6.94%.
In the case of `CCCNC(=O)C(C#N)=Cc1oc(C)nc1C`, the Inhibition % is 19.4%.
To `CN(Cc1ccco1)C(=O)CCl` belongs 53%; to `O=C1OCCC1N1CC=C(c2c[nH]c3ccccc23)CC1` (stereo not shown), 4.4%.
To `CN(C)S(=O)(=O)c1ccc(NC(=O)CCCl)cc1` belongs 7.94%; to `O=C(CCl)Nc1cc(Cl)cc(Cl)c1`, 9.47%; to `O=C(CCl)NNC(=O)c1cccs1`, 7.74%.
Regarding `O=C(Nc1cccc(S(=O)(=O)F)c1)c1sccc1OC(F)F`, the Inhibition % turned out to be 93.1%.
Turning to `Cc1cc(C(=O)CCl)c(C)n1-c1ccc(F)cn1`, the Inhibition % stood at 5.68%.
As for `CC1(S(=O)(=O)NC2CN(c3ccc(F)cc3)C2=O)CC1` (stereo not shown), the Inhibition % worked out at 10.3%.
As for `O=c1onc(-c2cccnc2)n1Cc1cc(F)cc(F)c1`, the Inhibition % is 16.6%.
Regarding `C=CC(=O)N1CCOc2ccccc21`, the Inhibition % was found to be 9.1%.
Turning to `N#CC(=Cc1ccc(F)cc1)C(=O)O`, the Inhibition % is listed as 2.9%.
Take `Cc1cc(C(=O)CCl)c(C)n1CC(F)(F)F`: the Inhibition % is reported as 1.46%.
Turning to `O=C(CCl)NCc1ccc2c(c1)OCO2`, the Inhibition % turned out to be 14%.
For the compound `O=C(CCl)N1CCN(S(=O)(=O)Cc2ccccc2)CC1`, the Inhibition % is reported as 13.1%.
In the case of `Cc1cc(C)n(S(=O)(=O)c2ccc(C)c(C)c2)n1`, the Inhibition % was 3.92%.
`Cc1cc2[nH]ncc2cc1S(=O)(=O)F`: the Inhibition % is listed as 97.4%.
In the case of `CC1(C)C2CC=C(COCC3CO3)C1C2` (stereo not shown), the Inhibition % is reported as 3.87%.
`O=C(CCl)Nc1ccccc1S(=O)(=O)C(F)F`: the Inhibition % is on record as 6.1%.
Regarding `O=C(Nc1ccccc1)NC1CN(c2ccccc2)C1=O` (stereo not shown), the Inhibition % came to 5.74%.
For the compound `C=CC(=O)NC1CC2(COC(C)C2)C1` (stereo not shown), the Inhibition % is given as 8.04%.
To `C=CC(=O)N1CCN(CC(C)C)C(=O)C1` belongs 0.18%.
`CC(c1nc2ccccc2s1)N(C)C(=O)CCl` (stereo not shown): the Inhibition % turned out to be 97.3%.
To `O=C(CCl)Nc1ccc(OC(F)F)cc1` belongs 82.8%.

The record behind these values is article PMC9574860, “Chemical Toolkit for PARK7: Potent, Selective, and High-Throughput” (Journal of Medicinal Chemistry, 2022).
